Among all 69,000 compounds or so, about 8,600 (12%) showed an effect of 50% or more. Shown is part of a subset that was picked to be rich in strong results.

This assay relates to Plasmodium berghei. Kind of assay: Screen against P. berghei liver stage (PbLuc), transformed with Luciferase, at 10uM. Particulars: tested at 10 uM. The format is functional, HepG2.
For `O[C@H]1[C@H](NCCc2ccccn2)c2ccccc2C12CCNCC2`, the INHIBITION is reported as 28.7%.
Under `CCCN(CCC)C(=O)CN(C)Cc1cnc(C)s1` stands 23.2%; under `O=C(O)[C@@H]1CN(C(=O)NCC2CCCCC2)C[C@H]1c1ccccn1`, -43.5%.
The value for `O=C(NCc1ccccn1)Nc1cc(C(F)(F)F)c[nH]c1=O` was 57.2%.
The value for `COCCCN(Cc1cnc(-c2ccccn2)nc1)C1CCN(C)CC1` was 23.9%; that for `COCCN1CCN(C=C2NN=C(c3occc3C)O2)CC1` was 43.4%; that for `Cc1nc(C)n(CC2CCCN(Cc3nnc(-c4ccco4)o3)C2)n1` (centres undefined) was -0.79%.
Consider `CN(C)C(=O)CN1C(=O)CCC12CCN(Cc1cccs1)CC2`, for which the INHIBITION was 9.97%.
The value for `NC(=O)COc1ccc(CNCc2ccc(F)cc2)cc1` was 9.52%.
Under `O=C(NCCn1nc(C2CCNC2)c2cccnc21)c1ccccc1` (centres undefined) stands -11.7%.
Under `CCc1ncnc(N2CCOCC2C2CC2)c1F` (centres undefined) stands 57.5%; under `CC1=N[C@@]2(CC[C@@H]3CN(C(=O)NCc4ccccc4C)C[C@@H]32)C(=O)N1`, 28.7%; under `Cn1cc(C(=O)NCc2cn3c(n2)CN(CC2CCOCC2)CC3)cn1`, 9.54%.
With `Cc1ccc(C(=O)N2CCCC(N(C)C(=O)OC(C)(C)C)C2)o1` (centres undefined), the INHIBITION was 37.8%.
The value for `COc1c(C)cnc(CN2CCCCC2Cn2nc(C)nc2C)c1C` (centres undefined) was 6.14%; that for `COCCO[C@H]1CCN(C(=O)c2cccnc2)[C@H]1Cc1cnn(C)c1` was 1.9%.
The value for `O=C(c1cccs1)N1C[C@H]2CCC[C@@]2(COCC2CCOCC2)C1` was 77.7%; that for `Cc1ncsc1C(=O)NCCNc1ncccn1` was 34.7%; that for `O=C1CCCc2[nH]c(=O)c(C(=O)N(Cc3ccsc3)C3CC3)cc21` was 26.43%.
`CCCNc1ccc(C(=O)NCCc2cccc(Cl)c2)cn1`: the INHIBITION is recorded as 68.8%.
With `Cc1ccc(-c2cn[nH]c2C2CCCN(c3ccnc(C)n3)C2)cc1` (centres undefined), the INHIBITION came to 65.3%.
The value for `Cc1ccc(-c2nnc(CN3CC(n4cc(C)cn4)C3)o2)cc1` was -9.72%; that for `Cc1cc2nc(C(C)C)cc(NCCc3cccn3C)n2n1` was 39.5%.
The value for `Cc1cc(O)cc(=O)n1CCCC(=O)Nc1n[nH]c2cc(Br)ccc12` was 3.93%.
Under `Cc1ccc(CNCC2CCCN2c2cccnn2)s1` (centres undefined) stands -19.9%; under `Cc1cc(C(=O)NCc2ccccc2CN(C)Cc2ccco2)on1`, 77.2%.
As to `CC(C)CN1CCCC1c1ccc(C(=O)Nc2ccc3[nH]nnc3c2)s1` (centres undefined), the INHIBITION is given as 51.1%.
Under `COCCCC(=O)Nc1cccnc1N1CCCCC1` stands 35.1%; under `O=C(C1CCCOC1)N1CCCc2ccccc21` (centres undefined), -21%.

The values above are taken from ChEMBL document CHEMBL4513216, “Probing the Open Global Health Chemical Diversity Library for Multistage-Active Starting Points for Next-Generation Antimalarials” (ACS Infect Dis, 2020).
